Measured values taken from PubChem BioAssay (Tox21).
Results filed as inconclusive are left out. Activity calls are given as the source filed them. The call rests on the fitted dose curve; in most records, active means well fitted curve in the direction sought with a large enough effect in the repeat runs; inconclusive means weak or mixed curves; inactive means no such curve, though single readings can be large; an effect the other way counts as inactive or inconclusive.

Tests used:
[1] = Human pregnane X receptor (PXR) small molecule agonists, qHTS cell viability counter screen (AID 1346977); further: nearly all actives have a fitted effect of over 50% in size; further: potency means the concentration at half of the fitted maximal effect
Procedure, shortened: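 PXR-Luc HepG2 cells in medium with 5% charcoal-stripped FBS were pre-incubated 5hr, then exposed to compounds for 24hr at 37C. Viability was read in the same wells by CellTiter-Fluor fluorescence, reagent added after 23hr with a 1hr incubation.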

[2] = Caspase-3/7 induction in HepG2 cells by small molecules, qHTS assay (AID 1346978); further: nearly all actives have a fitted effect of over 15% in size
Procedure, shortened: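 Wild-type HepG2 cells (2,000/well) were settled 5 h at 37 C, 5% CO2, then exposed to compounds in DMSO for 17 h. Caspase-3/7 activity was read by luminescence 30 min after adding Caspase-Glo 3/7 reagent at room temperature.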

[3] = Caspase-3/7 induction in CHO-K1 cells by small molecules, qHTS assay (AID 1346980); further: nearly all actives have a fitted effect of over 15% in size
Procedure, shortened: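 Wild-type cells were seeded at 1,500 per well and settled 5 hr at 37 C, 5% CO2, then exposed to DMSO-dissolved compounds for 17 hr. Caspase-Glo 3/7 reagent was added, and luminescence was read after 30min at room temperature.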

[4] = Caspase-3/7 induction in HepG2 cells by small molecules, qHTS cell viability counter screen (AID 1346981); further: nearly all actives have a fitted effect of over 30% in size; further: potency means the concentration at half of the fitted maximal effect; on activity change, negative = cytotoxicity: series mostly up to about 92 µM
Procedure, shortened: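 Steps: seed 2,000 HepG2 cells per well; incubate 5 hr at 37 C; pin-add compounds in DMSO; incubate 16 hr; add CellTiter-Fluor; after 1 hr at 37 C and 5% CO2, read fluorescence.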

[5] = target: Nuclear receptor subfamily 1 group I member 2 (Homo sapiens) (UniProt O75469); assay: Human pregnane X receptor (PXR) small molecule agonists, qHTS assay (AID 1346982); further: nearly all actives have a fitted effect of over 35% in size; further: potency means the concentration at half of the fitted maximal effect
Procedure, shortened: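 Agonist mode qHTS: PXR-Luc HepG2 cells plated 5 hr before DMSO-dissolved compounds were pinned in, cultured 24 hr at 37 C, 5% CO2; ONE-Glo luminescence readout.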

[6] = target: Nuclear receptor subfamily 1 group I member 2 (Rattus norvegicus) (UniProt Q9R1A7); assay: Rat pregnane X receptor (rPXR) activation by small molecules, qHTS assay (AID 1346983); settings: rPXR luciferase reporter cells, One-Glo luminescence, 24 h; max activation: hits give high values; further: nearly all actives have a fitted effect of over 20% in size
Procedure, shortened: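 Cell-based rPXR luciferase reporter assay, 2,000 cells per well, rested 5hr at 37 C before compound addition in DMSO, then 24 hr at 37 C. One-Glo reagent was added and luminescence read after 30 min at room temperature.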

[7] = target: Nuclear receptor subfamily 1 group I member 2 (Homo sapiens) (UniProt O75469); assay: CYP3A4 induction through human pregnane X receptor (PXR) by small molecules, qHTS assay (AID 1346984); further: nearly all actives have a fitted effect of over 40% in size
Procedure, shortened: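 Steps: seed DPX-2 cells, 5 hr at 37C; pin-transfer compounds; 24 hr at 37C; add Luciferin-IPA (3uM final), 3 hr at 37C; add One-Glo, 30 min RT; read luminescence.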

[8] = target: Nuclear receptor subfamily 1 group I member 2 (Homo sapiens) (UniProt O75469); assay: Human pregnane X receptor (PXR) activation by small molecules, qHTS assay (AID 1346985); further: nearly all actives have a fitted effect of over 40% in size; further: potency means the concentration at half of the fitted maximal effect
Procedure, shortened: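 DPX-2 cells (HepG2 co-transfected with a PXR response element and a CYP3A4-promoter luciferase construct) were seeded at 2,000 per well, rested 5 hr at 37C, then exposed to DMSO-dissolved compounds for 24 hr. Activation was read as luciferase luminescence.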

[9] = target: Cytochrome P450 2D6 (Homo sapiens) (UniProt P10635); assay: Cytochrome P450 Family 2 Subfamily D Member 6 (CYP2D6) small molecule antagonists: luciferase reporter qHTS assay (AID 1671196); further: nearly all actives have a fitted effect of over 50% in size; further: potency means the concentration at half of the fitted maximal effect
Procedure, shortened: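 P450-Glo format: CYP2D6 converts a proluciferin substrate to luciferin in an NADPH-driven reaction lasting 1 h at room temperature. Light output, proportional to CYP2D6 activity, reflects interference by test chemicals.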
On the % scale 0 is the no-effect control and ±100 the full control effect.

Sequence of Cytochrome P450 2D6 (Homo sapiens) (P10635 whole entry, looked up): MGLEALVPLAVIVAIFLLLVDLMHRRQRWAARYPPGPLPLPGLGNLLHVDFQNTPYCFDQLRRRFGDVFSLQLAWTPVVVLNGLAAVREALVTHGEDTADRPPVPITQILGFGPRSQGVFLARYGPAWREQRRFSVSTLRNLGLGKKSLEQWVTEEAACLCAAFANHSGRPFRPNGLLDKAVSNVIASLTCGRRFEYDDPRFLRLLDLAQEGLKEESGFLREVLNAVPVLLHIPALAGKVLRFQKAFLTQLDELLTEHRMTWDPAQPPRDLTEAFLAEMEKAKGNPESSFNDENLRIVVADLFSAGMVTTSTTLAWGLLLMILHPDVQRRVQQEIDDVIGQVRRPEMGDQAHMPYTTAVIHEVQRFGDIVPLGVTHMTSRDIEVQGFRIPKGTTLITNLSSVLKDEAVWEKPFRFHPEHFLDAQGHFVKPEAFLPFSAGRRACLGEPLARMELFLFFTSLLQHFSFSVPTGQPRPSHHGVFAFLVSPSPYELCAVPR
Sequence of Nuclear receptor subfamily 1 group I member 2 (Homo sapiens) (O75469 whole entry, looked up): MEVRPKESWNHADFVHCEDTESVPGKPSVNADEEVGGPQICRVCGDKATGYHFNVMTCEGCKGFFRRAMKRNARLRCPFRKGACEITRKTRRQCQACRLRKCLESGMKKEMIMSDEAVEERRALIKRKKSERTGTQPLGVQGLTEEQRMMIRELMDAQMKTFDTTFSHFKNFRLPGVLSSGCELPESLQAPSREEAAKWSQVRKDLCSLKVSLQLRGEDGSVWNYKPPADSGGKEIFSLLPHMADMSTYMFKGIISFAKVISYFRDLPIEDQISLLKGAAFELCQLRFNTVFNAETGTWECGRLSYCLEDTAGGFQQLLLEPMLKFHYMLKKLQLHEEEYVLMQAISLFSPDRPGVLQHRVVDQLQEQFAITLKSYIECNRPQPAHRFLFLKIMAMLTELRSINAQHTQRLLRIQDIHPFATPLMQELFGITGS
Sequence of Nuclear receptor subfamily 1 group I member 2 (Rattus norvegicus) (Q9R1A7 whole entry, looked up): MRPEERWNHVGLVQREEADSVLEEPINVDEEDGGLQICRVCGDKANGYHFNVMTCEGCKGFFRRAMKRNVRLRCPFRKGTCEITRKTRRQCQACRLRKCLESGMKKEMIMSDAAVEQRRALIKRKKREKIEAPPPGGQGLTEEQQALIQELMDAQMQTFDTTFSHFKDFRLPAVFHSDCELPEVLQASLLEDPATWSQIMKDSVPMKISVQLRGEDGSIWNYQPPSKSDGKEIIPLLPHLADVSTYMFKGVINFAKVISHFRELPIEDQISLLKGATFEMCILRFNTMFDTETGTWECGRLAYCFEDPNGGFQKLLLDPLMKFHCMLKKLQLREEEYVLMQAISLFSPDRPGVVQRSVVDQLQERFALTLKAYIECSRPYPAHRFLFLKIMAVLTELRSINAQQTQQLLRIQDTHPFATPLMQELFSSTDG

Nc1ccc(S(=O)(=O)Nc2ccccc2)cc1
inactive: Potency [1] | Potency [2] | Potency [3] | Potency [4] | Potency [5] | max activation [6] -5.46% | Potency [7] | Potency [8]

CCO[Si](CCCCl)(OCC)OCC
active: Potency [9] 22.3 µM
inactive: Potency [1] | Potency [2] | Potency [3] | Potency [4] | Potency [5]

O=C1OC(=O)C2C3C=CC(C3)C12 (centres undefined)
inactive: Potency [1] | Potency [2] | Potency [3] | Potency [4] | Potency [5] | Potency [9]

C/C(=C(\CCOP(=O)(O)O)SC(=O)c1ccccc1)N(C=O)Cc1cnc(C)nc1N
inactive: activity change, negative = cytotoxicity [1] 10.5% [at 8.39 µM] | caspase activation [2] 0.0207% [at 8.39 µM] | caspase-3/7 activation [3] -0.786% [at 8.39 µM] | activity change, negative = cytotoxicity [4] 6.79% [at 8.39 µM]

CC1OC(=O)C(C)OC1=O (centres undefined)
inactive: Potency [1] | Potency [2] | Potency [3] | Potency [4] | Potency [5] | Potency [9]

S=C([S-])NCCNC(=S)[S-].[Mn+2]
active: Potency [5] 30.6 µM
inactive: Potency [1] | Potency [2] | Potency [3] | Potency [4]

COc1cccc(N(C)C(=S)Oc2ccc3c(c2)CCCC3)n1
active: Potency [5] 8.41 µM | Potency [8] 1.26 µM
inactive: Potency [1] | Potency [2] | Potency [3] | Potency [4] | Potency [9]

CCCNCC(O)COc1ccccc1C(=O)CCc1ccccc1 (centres undefined)
inactive: Potency [2] | Potency [3] | Potency [4]
active: Potency [1] 29.8 µM

CCO[C@H](Cc1ccc(OCCc2ccc(OS(C)(=O)=O)cc2)cc1)C(=O)O
inactive: Potency [1] | Potency [2] | Potency [3] | Potency [4] | Potency [5] | Potency [9]

C[N+]1(CC2COC(c3ccccc3)(C3CCCCC3)O2)CCCCC1 (centres undefined)
active: Potency [9] 0.977 µM
inactive: Potency [1] | Potency [2] | Potency [3] | Potency [4] | Potency [5] | max activation [6] -1.36% | Potency [7] | Potency [8]

CCN(CC)c1ccc2c(-c3ccccc3C(=O)O)c3ccc(=[N+](CC)CC)cc-3oc2c1
inactive: Potency [2] | Potency [3]
active: Potency [1] 4.86 µM | Potency [4] 5.45 µM | Potency [5] 24.3 µM | Potency [9] 35.6 µM

O=C(O)c1nc(Cl)c(Cl)c(Cl)c1Cl
inactive: Potency [1] | Potency [2] | Potency [3] | Potency [4] | Potency [5]
active: Potency [9] 28.3 µM

CCOC(=O)COC(=O)c1cc(Oc2ccc(C(F)(F)F)cc2Cl)ccc1[N+](=O)[O-]
inactive: Potency [1] | Potency [2] | Potency [3] | Potency [4]
active: Potency [5] 30.6 µM | Potency [9] 15.9 µM

CCCCC(CC)COC(=O)CCCCCCCCC(=O)OCC(CC)CCCC (centres undefined)
inactive: Potency [1] | Potency [2] | Potency [3] | Potency [4] | Potency [5] | Potency [9]

Cn1c(=O)cc(Oc2ccc(F)cc2F)c2cnc(NCC(C)(C)O)nc21
inactive: Potency [1] | Potency [2] | Potency [3] | Potency [4]
active: Potency [5] 43.3 µM

CC1=CC=C(C(C)C)CC1
inactive: Potency [1] | Potency [2] | Potency [3] | Potency [4] | Potency [5] | Potency [9]

CCOC(=O)C(O)c1ccccc1 (centres undefined)
inactive: Potency [1] | Potency [2] | Potency [3] | Potency [4] | Potency [5] | Potency [9]

CCOC(=O)C(=O)CCc1ccccc1
inactive: Potency [1] | Potency [2] | Potency [3] | Potency [4] | Potency [5]

CCOC(=O)C1=C[C@]2(CC)CCCN3CCc4c(n1c1ccccc41)[C@@H]32
inactive: Potency [2] | Potency [3] | Potency [4]
active: Potency [1] 26.6 µM | Potency [5] 2.37 µM | Potency [9] 2.75 µM

CCCCCCCCCCCCCCOS(=O)(=O)O
inactive: Potency [1] | Potency [2] | Potency [3] | Potency [4] | Potency [5] | Potency [9]

O=C(O)C1(C(=O)Nc2ccc(Cl)cc2Cl)CC1
inactive: Potency [1] | Potency [2] | Potency [3] | Potency [4]
active: Potency [5] 24.3 µM
